PubChem BioAssay (NCI)
The panel holds about 83,000 compounds, 20% with a hit somewhere; the sample as a whole holds those more often.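 Treatment: one concentration, 48 hours, 96-well format. Scoring: percent growth, with anything below 10 considered active.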 Values without a mark were called inactive. Activity calls are given as the source filed them.

Key:
Test in all cases: NCI-60 one-dose screen, 48 h (100 = growth as untreated, 0 = no growth, -100 = all killed)
Details in all cases: 10 µM unless noted
[1] = tested on: HCT-15 colon
[2] = tested on: HT29 colon
[3] = tested on: SNB-75 CNS
[4] = tested on: SNB-19 CNS
[5] = tested on: U251 CNS
[6] = tested on: PC-3 prostate
[7] = tested on: SK-MEL-5 melanoma
[8] = tested on: UACC-62 melanoma
[9] = tested on: LOX IMVI melanoma
[10] = tested on: SK-MEL-28 melanoma

Structure (SMILES)	growth [1]	growth [2]	growth [3]	growth [4]	growth [5]	growth [6]	growth [7]	growth [8]	growth [9]	growth [10]
COc1cccc(C=Nc2cc(C(C)C)c(O)cc2C)c1O	96%	103%	88.3%	93.2%	96%	92.8%	104%	91.9%	94.8%	116%
CCCCCCCCCCCCCCCCNC(=O)Nc1ccc2ccccc2c1	103%	107%	98.1%	96.9%	105%	91.5%	99.4%	92.7%	101%	108%
CCOc1cc(/C=C/C(=O)C(C(=O)/C=C/c2ccc(OC(=O)CNc3nc4ccccc4[nH]3)c(OCC)c2)C(=O)CNc2nc3ccccc3[nH]2)ccc1OC(=O)CNc1nc2ccccc2[nH]1	-41% (active)	-100% (active)	-18.1% (active)	25.1%	-61.5% (active)	3.12% (active)	-86.6% (active)	-61.4% (active)	-98.5% (active)	-29.6% (active)
COc1ccc(-n2cnc3cc(C(=O)N4CCCCC4)ccc32)cc1	104%	102%	86.6%	94.3%	96.6%	94.6%	102%	101%	97.9%	99.1%
O=C(N/N=C/c1cccc(O)c1)c1ccc(C(F)(F)F)nc1Nc1cccc(C(F)(F)F)c1	11.5%	7.96% (active)	-5.22% (active)	26.2%	2.76% (active)	-8.91% (active)	8.39% (active)	0.893% (active)	-18.2% (active)	24.7%
Cc1csc(C#Cc2cncc(O)c2)n1	112%	110%	139%	112%	107%	106%	82.6%	98.7%	116%	111%
O=C(O)C1C(c2ccccc2)c2ccccc2C(O)C1CO (stereo not given)	98.2%	106%	80.7%	99.8%	105%	91.5%	107%	95.3%	103%	111%
Cc1ccc2nc(-c3ccc(N(C)C)c(Br)c3)cn2c1	33.9%	72.8%	103%	99.4%	49.1%	53.7%	77.9%	66.6%	56.3%	93.3%
O=C(O)c1ccc(CNS(=O)(=O)c2ccc3ccccc3c2)cc1	104%	102%	90.8%	104%	106%	104%	105%	102%	100%	106%
COC(=O)C1(NC(=O)CNC(=O)OCc2ccccc2)CCCC1	103%	108%	88.4%	96.5%	105%	103%	100%	92.3%	97.3%	102%
C[C@H](C(=O)N[C@@H](Cc1ccc(-c2ccccc2)cc1)C(=O)NC1CC(C)(C)N(C)C(C)(C)C1)c1ccc(-c2ccccc2)c(F)c1	-81.2% (active)	-76.2% (active)	-29% (active)	-72.6% (active)	-74.7% (active)	-70.5% (active)	-94.7% (active)	-57.6% (active)	-83.8% (active)	-73% (active)
CC(=O)N1N=C(c2ccc(C(F)(F)F)cc2)CC1c1ccc2c(c1)OCO2 (stereo not given)	81.1%	47.4%	90%	91%	94.6%	73.9%	95%	65%	81.4%	95.4%
CCSc1ncc(Br)c(Sc2nc(N)nc3nc[nH]c23)n1	68.5%	62.3%	60.2%	121%	89.5%	80.1%	74.6%	19.3%	19.5%	152%
Cc1nn(-c2nc3ccccc3s2)c(C)c1Oc1ccccc1O	29.4%	50.1%	78.7%	80%	33.9%	67%	54.6%	39%	30.1%	22.1%
COc1ccc2c3c(ccc2c1)C(=O)/C(=C\O)CC3	87.3%	103%	91.9%	103%	82.6%	88.2%	103%	107%	87.1%	128%
Nc1nc(NC2CC2)c2ncn(C3C=CC(CO)C3)c2n1 (stereo not given)	107%	101%	117%	112%	102%	119%	91.6%	83.6%	103%	118%
COC(=O)[C@H](Cc1cn(C)cn1)NC(=O)[C@@H](NC(=O)Nc1cc(C(F)(F)F)cc(C(F)(F)F)c1)C(C)C	-87.6% [100 µM] (active)	-81.4% [100 µM] (active)	-99.8% [100 µM] (active)	-90.3% [100 µM] (active)	-95.3% [100 µM] (active)	-89.6% [100 µM] (active)	-95.4% [100 µM] (active)	-93.1% [100 µM] (active)	-79.5% [100 µM] (active)	-96.5% [100 µM] (active)
N#CSCC1CC(O)(c2ccccc2)C(c2ccccc2)C(c2ccc(Cl)cc2)O1 (stereo not given)	-64.6% (active)	1.18% (active)	37.5%	36.6%	-31.1% (active)	-6.02% (active)	-87.4% (active)	-90.5% (active)	-97.4% (active)	-84% (active)
c1ccc(-c2oc(-c3ccccc3)c3ccccc23)cc1	108%	118%	110%	105%	98.9%	82.8%	104%	98.6%	88.5%	125%
COc1cc(C(=O)/C=C/c2cccc(Nc3ccnc4cc(Cl)ccc34)c2)cc(OC)c1OC	-32.1% (active)	-90% (active)	16.4%	20.3%	-90.9% (active)	-12.7% (active)	-45.5% (active)	22.5%	-85.8% (active)	-39.2% (active)
Cc1nn(-c2ccccc2)cc1/C=C1\SC(N2CCCCC2)=NC1=O	22%	55.4%	102%	82.5%	79.4%	71%	68.8%	78.4%	68.1%	108%
O=c1[nH]c(SCc2ccccc2)nc2nc(Nc3ccc(NC(=S)Nc4ccccc4)cc3)nc(-c3ccc(O)cc3O)c12	108%	115%	84.6%	86.9%	85.3%	82.6%	101%	87.9%	98%	94.3%
O=C(CNc1ccc2c(c1)C(=O)c1ccccc1C2=O)Nc1ccc2c(c1)C(=O)c1ccccc1C2=O	-81.5% (active)	-54.5% (active)	-51.4% (active)	-29.9% (active)	-91.4% (active)	-24.3% (active)	-98.1% (active)	-93.3% (active)	-91.7% (active)	-75.1% (active)
O=C(Oc1cccc2ccccc12)c1ccccc1C(=O)c1ccccc1	93.2%	59.5%	98.1%	101%	79.5%	47.6%	96.6%	96.6%	72.3%	119%
CCOc1cc(/C=C/C(=O)CC(=O)/C=C/c2ccc(OC(=O)CNc3nc4ccc(OC)cc4s3)c(OCC)c2)ccc1OC(=O)CNc1nc2ccc(OC)cc2s1	43.4%	-50.8% (active)	34.1%	49%	15.7%	35.3%	30.1%	55.8%	6.98% (active)	39.5%
